# Measured values reported in article PMC7862700, “An all-to-all approach to the identification of sequence-specific readers for epigenetic DNA modifications on cytosine”.
# Assays:
# Assay in all cases: DAPPL (digital affinity profiling via proximity ligation, sequencing); 10 mM Tris-HCl pH 7.5, 50 mM NaCl, 1 mM DTT, 4% glycerol, room temperature, 30 min; GST-TFs on glutathione beads, 16-mer random dsDNA library, 0.1% formaldehyde crosslink after washing; high values mean tight binding
# [1] = target: T1, FEV (Homo sapiens, UniProt Q99581 1-238); conditions: protein: recombinant; tags: N-terminal GST; dsDNA, one strand shown
# T1 sequence: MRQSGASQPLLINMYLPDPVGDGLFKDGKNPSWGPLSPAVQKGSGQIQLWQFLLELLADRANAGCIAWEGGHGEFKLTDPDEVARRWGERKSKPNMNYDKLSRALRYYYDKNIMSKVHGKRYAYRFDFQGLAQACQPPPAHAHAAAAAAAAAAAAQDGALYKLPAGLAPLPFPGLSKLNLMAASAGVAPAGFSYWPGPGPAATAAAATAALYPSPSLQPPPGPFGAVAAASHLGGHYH
# Outline: (§1)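 Pools of DNA-barcoded human transcription factors, expressed in yeast as GST fusions on glutathione beads and combined with a tag-only sample, were incubated with 200 nmole of a 16-mer random double-stranded DNA library. Incubation took 30 min at room temperature in Tris/NaCl/DTT/glycerol buffer and was followed by washing, 0.1% formaldehyde crosslinking, proximity ligation (BsaI/T4 ligase, 1 h, 37 °C), PCR amplification and sequencing on an Illumina NextSeq500. Binding signal is the ratio of a hexamer's read frequency for a factor to its frequency for the tag-only sample.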
# [2] = target: ETV5 (Homo sapiens, UniProt P41161 1-510); conditions: protein: recombinant; tags: N-terminal GST; dsDNA, one strand shown
# Outline: as §1
# [3] = target: HSF1 (Homo sapiens, UniProt Q00613 1-529); conditions: protein: recombinant; tags: N-terminal GST; chain copies: 3; dsDNA, one strand shown
# Outline: as §1
# [4] = target: T2, SPIC (Homo sapiens, UniProt Q8N5J4 1-248); conditions: protein: recombinant; tags: N-terminal GST; dsDNA, one strand shown
# T2 sequence: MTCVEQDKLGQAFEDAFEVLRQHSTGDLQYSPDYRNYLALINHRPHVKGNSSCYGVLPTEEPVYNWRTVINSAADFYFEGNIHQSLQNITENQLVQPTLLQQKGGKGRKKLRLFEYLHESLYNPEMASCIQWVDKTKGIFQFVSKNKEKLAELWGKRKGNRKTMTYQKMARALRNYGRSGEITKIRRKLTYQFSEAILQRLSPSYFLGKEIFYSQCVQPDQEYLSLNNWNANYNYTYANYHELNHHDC
# Outline: as §1
# [5] = target: ELF4 (Homo sapiens, UniProt Q99607 1-663); conditions: protein: recombinant; tags: N-terminal GST; dsDNA, one strand shown
# Outline: as §1
# [6] = target: T3, ELK4 (Homo sapiens, UniProt P28324-2 1-405); conditions: protein: recombinant; tags: N-terminal GST; dsDNA, one strand shown
# T3 sequence: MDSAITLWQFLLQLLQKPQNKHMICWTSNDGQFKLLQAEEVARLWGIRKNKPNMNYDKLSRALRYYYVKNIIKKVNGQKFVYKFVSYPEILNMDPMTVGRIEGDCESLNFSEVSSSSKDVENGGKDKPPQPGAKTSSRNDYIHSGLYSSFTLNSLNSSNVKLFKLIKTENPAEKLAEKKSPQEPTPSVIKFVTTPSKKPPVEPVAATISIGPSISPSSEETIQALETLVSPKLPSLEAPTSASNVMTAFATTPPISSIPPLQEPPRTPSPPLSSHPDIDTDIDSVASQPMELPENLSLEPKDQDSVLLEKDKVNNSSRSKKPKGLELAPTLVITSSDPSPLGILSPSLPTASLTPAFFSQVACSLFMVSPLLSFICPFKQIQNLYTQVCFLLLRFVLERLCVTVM
# Outline: as §1
# [7] = target: T4, ETV2 (Homo sapiens, UniProt O00321 1-342); conditions: protein: recombinant; tags: N-terminal GST; dsDNA, one strand shown
# T4 sequence: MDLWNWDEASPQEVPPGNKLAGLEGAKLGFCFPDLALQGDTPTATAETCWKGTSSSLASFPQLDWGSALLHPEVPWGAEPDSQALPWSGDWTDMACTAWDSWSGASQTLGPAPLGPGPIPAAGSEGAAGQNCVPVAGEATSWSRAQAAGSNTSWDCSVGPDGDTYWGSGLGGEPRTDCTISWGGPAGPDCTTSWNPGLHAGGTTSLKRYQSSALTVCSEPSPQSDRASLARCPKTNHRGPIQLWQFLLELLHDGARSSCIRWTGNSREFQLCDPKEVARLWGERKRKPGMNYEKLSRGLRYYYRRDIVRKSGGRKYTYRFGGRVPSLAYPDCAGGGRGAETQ
# Outline: as §1
# [8] = target: T5, ELF3 (Homo sapiens, UniProt P78545 1-371); conditions: protein: recombinant; tags: N-terminal GST; dsDNA, one strand shown
# T5 sequence: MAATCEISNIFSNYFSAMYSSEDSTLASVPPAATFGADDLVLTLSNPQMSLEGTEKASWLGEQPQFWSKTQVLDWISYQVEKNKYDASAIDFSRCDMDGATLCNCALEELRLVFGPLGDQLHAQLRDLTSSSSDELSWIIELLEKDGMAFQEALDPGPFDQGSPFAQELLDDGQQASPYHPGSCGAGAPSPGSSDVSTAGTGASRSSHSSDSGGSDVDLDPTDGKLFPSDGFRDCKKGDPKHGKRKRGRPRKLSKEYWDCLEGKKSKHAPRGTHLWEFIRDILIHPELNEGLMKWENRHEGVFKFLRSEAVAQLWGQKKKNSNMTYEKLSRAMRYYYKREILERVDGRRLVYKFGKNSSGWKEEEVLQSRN
# Outline: as §1
# [9] = target: CRX (Homo sapiens, UniProt O43186 1-299); conditions: protein: recombinant; tags: N-terminal GST; dsDNA, one strand shown
# Outline: as §1
# [10] = target: ETV1 (Homo sapiens, UniProt P50549 1-477); conditions: protein: recombinant; tags: N-terminal GST; dsDNA, one strand shown
# Outline: as §1
# HSF1, sequence (Q00613 whole entry): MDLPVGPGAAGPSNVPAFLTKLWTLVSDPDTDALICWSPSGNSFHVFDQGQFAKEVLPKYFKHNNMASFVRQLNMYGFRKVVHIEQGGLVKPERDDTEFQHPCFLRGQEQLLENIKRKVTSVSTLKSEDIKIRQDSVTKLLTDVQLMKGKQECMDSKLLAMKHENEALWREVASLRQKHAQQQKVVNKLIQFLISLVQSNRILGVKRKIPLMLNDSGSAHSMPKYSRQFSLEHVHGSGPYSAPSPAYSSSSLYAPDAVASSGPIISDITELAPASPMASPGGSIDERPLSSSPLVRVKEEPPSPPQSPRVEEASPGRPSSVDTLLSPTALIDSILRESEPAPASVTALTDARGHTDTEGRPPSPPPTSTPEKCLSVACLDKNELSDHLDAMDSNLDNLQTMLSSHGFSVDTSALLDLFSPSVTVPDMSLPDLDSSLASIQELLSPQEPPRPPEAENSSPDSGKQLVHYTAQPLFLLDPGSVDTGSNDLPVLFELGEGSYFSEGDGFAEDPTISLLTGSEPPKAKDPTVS
# CRX, sequence (O43186 whole entry): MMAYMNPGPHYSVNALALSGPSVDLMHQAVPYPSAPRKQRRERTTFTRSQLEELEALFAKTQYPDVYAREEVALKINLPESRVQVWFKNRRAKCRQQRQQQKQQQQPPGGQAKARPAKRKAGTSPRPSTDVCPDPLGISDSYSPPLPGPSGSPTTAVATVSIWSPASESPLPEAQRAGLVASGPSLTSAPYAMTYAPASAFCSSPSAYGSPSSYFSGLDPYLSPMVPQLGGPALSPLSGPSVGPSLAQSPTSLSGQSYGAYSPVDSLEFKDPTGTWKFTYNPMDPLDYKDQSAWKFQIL
# ETV1, sequence (P50549 whole entry): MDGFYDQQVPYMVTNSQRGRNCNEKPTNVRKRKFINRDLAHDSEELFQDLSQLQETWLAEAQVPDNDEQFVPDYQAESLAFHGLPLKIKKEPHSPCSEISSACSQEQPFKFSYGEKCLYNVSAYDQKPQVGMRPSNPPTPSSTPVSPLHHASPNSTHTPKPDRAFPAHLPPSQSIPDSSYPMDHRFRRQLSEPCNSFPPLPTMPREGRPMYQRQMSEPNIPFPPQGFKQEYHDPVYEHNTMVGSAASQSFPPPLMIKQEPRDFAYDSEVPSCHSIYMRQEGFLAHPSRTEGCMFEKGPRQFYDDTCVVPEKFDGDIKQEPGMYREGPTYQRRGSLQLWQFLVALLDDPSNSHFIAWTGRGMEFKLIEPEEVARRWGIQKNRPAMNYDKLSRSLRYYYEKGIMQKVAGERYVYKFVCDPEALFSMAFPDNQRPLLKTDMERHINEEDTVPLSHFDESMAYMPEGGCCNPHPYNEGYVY
# ELF4, sequence (Q99607 whole entry): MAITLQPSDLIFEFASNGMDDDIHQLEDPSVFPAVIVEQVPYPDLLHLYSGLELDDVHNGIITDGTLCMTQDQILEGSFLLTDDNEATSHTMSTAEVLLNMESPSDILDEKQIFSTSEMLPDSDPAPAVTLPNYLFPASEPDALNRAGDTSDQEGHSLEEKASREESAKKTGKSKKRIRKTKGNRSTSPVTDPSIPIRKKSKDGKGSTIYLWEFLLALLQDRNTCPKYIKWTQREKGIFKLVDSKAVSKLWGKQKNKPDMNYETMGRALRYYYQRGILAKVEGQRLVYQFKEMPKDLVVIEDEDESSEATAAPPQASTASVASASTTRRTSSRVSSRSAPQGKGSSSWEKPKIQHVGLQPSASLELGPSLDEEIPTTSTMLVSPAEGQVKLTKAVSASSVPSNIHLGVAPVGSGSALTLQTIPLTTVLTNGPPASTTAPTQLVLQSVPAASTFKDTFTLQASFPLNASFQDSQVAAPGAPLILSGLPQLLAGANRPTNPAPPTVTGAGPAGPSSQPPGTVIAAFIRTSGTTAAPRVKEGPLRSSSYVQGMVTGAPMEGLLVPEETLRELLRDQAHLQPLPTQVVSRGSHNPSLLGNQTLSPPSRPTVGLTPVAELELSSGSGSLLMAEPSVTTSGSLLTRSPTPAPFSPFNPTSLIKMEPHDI
# ETV5, sequence (P41161 whole entry): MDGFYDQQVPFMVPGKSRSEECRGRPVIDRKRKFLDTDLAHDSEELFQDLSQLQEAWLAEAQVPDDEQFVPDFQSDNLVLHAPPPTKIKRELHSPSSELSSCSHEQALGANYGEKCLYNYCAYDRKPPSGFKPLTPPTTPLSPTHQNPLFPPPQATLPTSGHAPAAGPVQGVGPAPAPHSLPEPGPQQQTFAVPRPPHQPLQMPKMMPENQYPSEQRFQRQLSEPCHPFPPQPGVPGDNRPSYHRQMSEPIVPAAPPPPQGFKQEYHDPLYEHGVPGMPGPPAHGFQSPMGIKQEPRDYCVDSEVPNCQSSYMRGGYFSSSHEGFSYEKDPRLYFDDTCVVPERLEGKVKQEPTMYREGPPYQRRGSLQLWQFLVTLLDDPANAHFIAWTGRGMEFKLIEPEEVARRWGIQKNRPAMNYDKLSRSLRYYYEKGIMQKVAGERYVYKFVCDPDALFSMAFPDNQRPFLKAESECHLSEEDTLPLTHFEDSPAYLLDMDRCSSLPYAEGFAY
sequence,measurement,setting,value
TTCAAG,binding signal,[1],"1.2 fold enrichment (6-mer frequency, TF over GST control)"
same,binding signal,[2],"1.23 fold enrichment (6-mer frequency, TF over GST control)"
same,binding signal,[3],"1.49 fold enrichment (6-mer frequency, TF over GST control)"
same,binding signal,[4],"1.24 fold enrichment (6-mer frequency, TF over GST control)"
same,binding signal,[5],"1.29 fold enrichment (6-mer frequency, TF over GST control)"
same,binding signal,[6],"1.32 fold enrichment (6-mer frequency, TF over GST control)"
same,binding signal,[7],"1.1 fold enrichment (6-mer frequency, TF over GST control)"
same,binding signal,[8],"1.23 fold enrichment (6-mer frequency, TF over GST control)"
same,binding signal,[9],"1.18 fold enrichment (6-mer frequency, TF over GST control)"
same,binding signal,[10],"1.29 fold enrichment (6-mer frequency, TF over GST control)"
